Results taken from PubChem BioAssay (Tox21).
Records with an inconclusive call do not appear. Calls of active or inactive are those of the source. Unless noted, calls come from the whole dose curve; as a rule, active = well fitted curve in the direction sought with a large enough effect in the repeat runs; inconclusive = weak or mixed curves; inactive = no such curve, though single readings can be large; an effect the other way counts as inactive or inconclusive.

Tests used:
[1] = qHTS assay to identify small molecule agonists of the peroxisome proliferator-activated receptor delta (PPARd) signaling pathway - cell viability counter screen (AID 743211); note: % is set by controls: 0 for no effect and ±100 for the full control effect; nearly all actives have a fitted effect of over 55% in size
How it was run: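 Multiplexed format: after the 2 h room-temperature LiveBLAzer B/G FRET step, CellTiter-Glo was added to the same wells. Luminescence after 30 min gave cell viability; compound exposure was 17 h at 37C.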

[2] = qHTS assay to identify small molecule antagonists of the peroxisome proliferator-activated receptor delta (PPARd) signaling pathway - cell viability counter screen (AID 743213); note: % is set by controls: 0 for no effect and ±100 for the full control effect; nearly all actives have a fitted effect of over 50% in size
How it was run: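 Agonist-stimulated (L165041, 300 nM final) HEK293H PPARd UAS-bla cells are exposed to compounds for 17 h at 37 C, and ATP-based luminescence (CellTiter-Glo) from the same wells reports cytotoxicity.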

[3] = target: Peroxisome proliferator-activated receptor delta (Homo sapiens) (UniProt Q03181); assay: qHTS assay to identify small molecule antagonists of the peroxisome proliferator-activated receptor delta (PPARd) signaling pathway (AID 743215; active = well fitted inhibition curve with a large enough effect in the signal ratio in the repeat runs, not every such curve was filed as active; the % refers to the signal ratio; note: series mostly up to about 62 µM; % is set by controls: 0 for no effect and ±100 for the full control effect)
Peroxisome proliferator-activated receptor delta (Homo sapiens), sequence (Q03181 whole entry, looked up): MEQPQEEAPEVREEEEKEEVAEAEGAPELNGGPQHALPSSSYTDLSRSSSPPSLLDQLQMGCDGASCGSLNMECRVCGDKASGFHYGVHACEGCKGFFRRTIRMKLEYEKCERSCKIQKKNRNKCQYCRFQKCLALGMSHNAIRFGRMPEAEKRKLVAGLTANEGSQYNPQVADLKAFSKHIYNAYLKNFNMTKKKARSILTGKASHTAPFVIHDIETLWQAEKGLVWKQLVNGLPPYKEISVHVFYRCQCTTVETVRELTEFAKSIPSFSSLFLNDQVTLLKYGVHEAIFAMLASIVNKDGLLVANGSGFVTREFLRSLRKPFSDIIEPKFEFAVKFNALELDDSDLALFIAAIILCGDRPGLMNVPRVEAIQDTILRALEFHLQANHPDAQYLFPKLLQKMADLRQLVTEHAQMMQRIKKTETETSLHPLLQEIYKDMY
How it was run: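 HEK293H GeneBLAzer PPARd UAS-bla reporter cells; cpd + L165041 300 nM final, 17 h 37 C; LiveBLAzer B/G FRET substrate 2 h RT; fluorescence intensity read-out. Antagonist mode.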

[4] = target: Bile acid receptor (Homo sapiens) (UniProt Q96RI1); assay: qHTS assay to identify small molecule antagonists of the farnesoid-X-receptor (FXR) signaling pathway (AID 743217; active = well fitted inhibition curve with a large enough effect in the signal ratio in the repeat runs, not every such curve was filed as active; the % refers to the signal ratio; note: % is set by controls: 0 for no effect and ±100 for the full control effect)
Bile acid receptor (Homo sapiens), sequence (Q96RI1 whole entry, looked up): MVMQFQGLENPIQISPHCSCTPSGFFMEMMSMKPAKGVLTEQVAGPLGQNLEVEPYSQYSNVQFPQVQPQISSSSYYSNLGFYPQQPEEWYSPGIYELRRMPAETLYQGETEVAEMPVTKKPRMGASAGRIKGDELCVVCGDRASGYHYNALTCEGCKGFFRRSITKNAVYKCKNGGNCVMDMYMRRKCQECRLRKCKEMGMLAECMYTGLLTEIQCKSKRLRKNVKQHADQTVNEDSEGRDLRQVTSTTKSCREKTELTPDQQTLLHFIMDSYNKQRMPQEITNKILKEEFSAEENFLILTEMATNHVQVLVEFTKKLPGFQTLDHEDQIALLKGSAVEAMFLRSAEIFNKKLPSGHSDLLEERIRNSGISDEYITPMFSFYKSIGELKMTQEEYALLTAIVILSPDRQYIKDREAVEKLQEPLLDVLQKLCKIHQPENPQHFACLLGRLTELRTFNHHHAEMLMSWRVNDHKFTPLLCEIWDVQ
How it was run: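 Read-out: beta-lactamase FRET fluorescence (LiveBLAzer B/G substrate, 2 h, room temperature) in GeneBLAzer FXR-UAS-bla HEK 293T cells. Compounds were co-dosed with 50 uM chenodeoxycholic acid (final) and incubated 16 h at 37 °C.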

[5] = qHTS assay to identify small molecule agonists of the farnesoid-X-receptor (FXR) signaling pathway - cell viability counter screen (AID 743218); note: % is set by controls: 0 for no effect and ±100 for the full control effect; nearly all actives have a fitted effect of over 45% in size
How it was run: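 Luminescence from CellTiter-Glo, read after 30 min at RT, reports viability of GeneBLAzer FXR-UAS-bla HEK 293T cells treated 16 h with compounds in the wells used for the beta-lactamase reporter.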

[6] = target: Bile acid receptor (Homo sapiens) (UniProt Q96RI1); assay: qHTS assay to identify small molecule agonists of the farnesoid-X-receptor (FXR) signaling pathway (AID 743220; active = well fitted activation curve with a large enough effect in the signal ratio in the repeat runs, not every such curve was filed as active; the % refers to the signal ratio; note: % is set by controls: 0 for no effect and ±100 for the full control effect)
How it was run: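 FXR-UAS-bla HEK 293T cells carrying a UAS-driven beta-lactamase reporter were plated for 5 h at 37C/5% CO2, then exposed to DMSO-dissolved Tox21 10K compounds for 16 h at 37C. A LiveBLAzer B/G FRET substrate was loaded for 2 h at room temperature before fluorescence reading.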

[7] = qHTS assay to identify small molecule antagonists of the farnesoid-X-receptor (FXR) signaling pathway - cell viability counter screen (AID 743221; active = well fitted cell-killing curve with a large enough effect in the repeat runs, not every such curve was filed as active; note: % is set by controls: 0 for no effect and ±100 for the full control effect; nearly all actives have a fitted effect of over 50% in size)
How it was run: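 CellTiter-Glo, 30 min RT, luminescence; same wells as the LiveBLAzer FRET read. Cells: FXR-UAS-bla HEK 293T. Treatment: compound with chenodeoxycholic acid 50 uM final, 16 h at 37 C.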

[8] = qHTS assay to identify small molecule agonists of the vitamin D receptor (VDR) signaling pathway - cell viability counter screen (AID 743224); note: series mostly up to about 63 µM; % is set by controls: 0 for no effect and ±100 for the full control effect; nearly all actives have a fitted effect of over 50% in size
How it was run: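 Cytotoxicity counter screen: VDR-bla cells, 16 h compound exposure at 37C, 5% CO2; CellTiter-Glo luminescence, 30 min RT, same wells as bla read.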

[9] = qHTS assay to identify small molecule antagonists of the vitamin D receptor (VDR) signaling pathway - cell viability counter screen (AID 743225); note: % is set by controls: 0 for no effect and ±100 for the full control effect; nearly all actives have a fitted effect of over 50% in size
How it was run: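 Cytotoxicity toward the VDR-bla HEK 293T line was scored by ATP-based CellTiter-Glo luminescence, read in the wells already used for the beta-lactamase readout after 16 h compound treatment under 3 nM 1-alpha,25-dihydroxyvitamin D3 stimulation.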

[10] = qHTS assay to identify small molecule agonists of the NFkB signaling pathway (AID 1159509; active = well fitted curve in the direction sought with a large enough effect in the signal ratio in the repeat runs, not every such curve was filed as active; the % refers to the signal ratio; note: series mostly up to about 61 µM; % is set by controls: 0 for no effect and ±100 for the full control effect)
How it was run: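 Agonist activity was read as beta-lactamase-driven FRET change (460 and 530 nm emission, 405 nm excitation) following 1.5 hr substrate loading at room temperature. Beforehand, ME-180 NFkB-bla reporter cells were treated with compounds for 5 hr at 37 C.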

[11] = qHTS assay to identify small molecule agonists of the NFkB signaling pathway - cell viability counter screen (AID 1159515; calls by dose curve; note: series mostly up to about 61 µM; % is set by controls: 0 for no effect and ±100 for the full control effect; nearly all actives have a fitted effect of over 55% in size)
How it was run: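 ME-180 NFkB-bla cells, 2,000/well; overnight attach; compound 5 hr, 37 C/5% CO2; LiveBLAzer substrate 1.5 hr RT; then CellTiter-Glo in same wells, 30 min RT, luminescence read.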

[12] = qHTS assay to identify small molecule agonists of the endoplasmic reticulum stress response signaling pathway (AID 1159516; active = well fitted activation curve with a large enough effect in the signal ratio in the repeat runs, not every such curve was filed as active; the % refers to the signal ratio; note: % is set by controls: 0 for no effect and ±100 for the full control effect)
How it was run: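 HeLa ESRE-bla reporter line; cpd 5 h, 37 C/5% CO2; LiveBLAzer B/G FRET substrate 2 h RT; ex 405, em 460/530 nm.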

[13] = qHTS assay to identify small molecule agonists of the endoplasmic reticulum stress response signaling pathway - cell viability counter screen (AID 1159517; calls by dose curve)
How it was run: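 Cpd-treated ESRE-bla HeLa (5 hr, 37 C) → LiveBLAzer 2 hr RT → CellTiter-Glo 30 min RT → luminescence.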

[14] = qHTS assay to identify small molecule antagonists of the retinoid-related orphan receptor gamma (ROR-gamma) signaling pathway - cell viability counter screen (AID 1159520); note: nearly all actives have a fitted effect of over 50% in size; note: potency is the fitted concentration of half-maximal effect
How it was run: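 Tet-on ROR gamma CHO cells (1,000/well) were plated 4 hr, given compounds in DMSO for 2 hr at 37 C, then induced with 1 uM final doxycycline for 16 hr. Viability was read as ATP by CellTiter-Glo luminescence after 30 min.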

[15] = qHTS assay to identify small molecule agonists of the AP-1 signaling pathway - cell viability counter screen (AID 1159525; calls by dose curve; note: nearly all actives have a fitted effect of over 55% in size)
How it was run: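 Each titration point was normalised to DMSO and tetra n-octyl ammonium bromide controls. The read was Cell Titer Glo luminescence after 30 min at RT, following 5 h compound exposure of ME-180 AP-1-bla cells at 37 °C.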

[16] = qHTS assay to identify small molecule agonists of the AP-1 signaling pathway (AID 1159526; calls by dose curve; note: % is set by controls: 0 for no effect and ±100 for the full control effect)
[17] = target: Vitamin D3 receptor (Homo sapiens) (UniProt P11473); assay: qHTS assay to identify small molecule agonists of the vitamin D receptor (VDR) signaling pathway (AID 743222; calls by dose curve; note: % is set by controls: 0 for no effect and ±100 for the full control effect)
Vitamin D3 receptor (Homo sapiens), sequence (P11473 whole entry, looked up): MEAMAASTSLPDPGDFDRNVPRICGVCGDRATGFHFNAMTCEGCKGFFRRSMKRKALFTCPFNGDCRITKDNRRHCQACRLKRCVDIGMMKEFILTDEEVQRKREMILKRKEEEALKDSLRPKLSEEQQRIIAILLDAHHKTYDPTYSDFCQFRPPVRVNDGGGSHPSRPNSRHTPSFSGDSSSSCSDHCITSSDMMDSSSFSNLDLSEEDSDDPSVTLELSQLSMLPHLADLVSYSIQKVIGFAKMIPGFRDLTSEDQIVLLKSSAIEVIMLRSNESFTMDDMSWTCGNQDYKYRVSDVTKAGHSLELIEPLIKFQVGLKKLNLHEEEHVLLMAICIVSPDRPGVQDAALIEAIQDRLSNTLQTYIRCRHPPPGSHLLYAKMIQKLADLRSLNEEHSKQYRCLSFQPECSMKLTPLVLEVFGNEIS
How it was run: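 Beta-lactamase reporter readout (LiveBLAzer B/G FRET, 2 h RT) in VDR-bla cells after 16 h compound treatment at 37C, 5% CO2; cells pre-incubated 4 h before pin transfer of DMSO solutions.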

[18] = target: Vitamin D3 receptor (Homo sapiens) (UniProt P11473); assay: qHTS assay to identify small molecule antagonists of the vitamin D receptor (VDR) signaling pathway (AID 743223; active = well fitted inhibition curve with a large enough effect in the signal ratio in the repeat runs, not every such curve was filed as active; the % refers to the signal ratio; note: % is set by controls: 0 for no effect and ±100 for the full control effect)
How it was run: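 After VDR-bla cells are plated and left 4 h at 37C, DMSO-dissolved compounds and 3 nM (final) calcitriol agonist are added. Incubation continues 16 h at 37C; FRET beta-lactamase substrate then develops 2 h at room temperature.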

CC#N
inactive: Potency [1] | Potency [2] | Potency [3] | Potency [4] | Potency [5] | Potency [6] | Potency [7] | Potency [8] | Potency [9] | outcome [10] | outcome [11] | outcome [12] | outcome [13] | Potency [14] | outcome [15] | outcome [16]

O=C(O)c1ccc(CO)o1
inactive: Potency [1] | Potency [2] | Potency [3] | Potency [4] | Potency [5] | Potency [6] | Potency [7] | outcome [17] | Potency [8] | Potency [9] | outcome [10] | outcome [11] | outcome [12] | outcome [13] | Potency [14] | outcome [15] | outcome [16]

CCOC(=O)c1ccccc1C
inactive: Potency [1] | Potency [2] | Potency [4] | Potency [6] | Potency [8] | outcome [10] | outcome [11] | outcome [12] | outcome [13] | Potency [14] | outcome [15] | outcome [16]

O=C(CCCCCCC(=O)Nc1ccccc1)NO
active: Potency [14] 7.5 µM
inactive: Potency [1] | Potency [2] | Potency [3] | Potency [7] | outcome [18] | Potency [8] | Potency [9] | outcome [10] | outcome [11] | outcome [12] | outcome [13] | outcome [15] | outcome [16]

O=C(NCCCN1CCOCC1)c1ccc(Cl)cc1
inactive: Potency [1] | Potency [2] | Potency [3] | Potency [5] | Potency [7] | outcome [17] | outcome [18] | Potency [8] | Potency [9] | outcome [10] | outcome [11] | outcome [12] | outcome [13] | Potency [14] | outcome [15] | outcome [16]

CCCCC(CC)C(=O)OCCOCCOCCOCCOC(=O)C(CC)CCCC (centres undefined)
inactive: Potency [1] | Potency [2] | Potency [4] | Potency [6] | Potency [7] | outcome [17] | outcome [18] | Potency [8] | outcome [10] | outcome [11] | outcome [12] | outcome [13] | Potency [14] | outcome [15] | outcome [16]

CCCC(=O)O[C@]1(C(=O)COC(=O)CC)CC[C@H]2[C@@H]3CCC4=CC(=O)CC[C@]4(C)[C@H]3[C@@H](O)C[C@@]21C
inactive: Potency [1] | Potency [2] | Potency [3] | Potency [4] | Potency [6] | Potency [7] | outcome [17] | outcome [18] | Potency [8] | Potency [9] | outcome [10] | outcome [11] | outcome [12] | outcome [13] | activity, negative = cytotoxicity [14] 0.636% [at 19 µM] | viability change, negative = cytotoxic [15] -0.096% [at 15.8 µM] | activation [16] -6.02% [at 15.8 µM]

Cc1cc(S(=O)(=O)O)ccc1N=Nc1c(O)ccc2ccccc12
inactive: Potency [1] | Potency [2] | Potency [4] | Potency [5] | Potency [6] | Potency [7] | outcome [17] | outcome [18] | Potency [8] | Potency [9] | outcome [10] | outcome [11] | outcome [12] | outcome [13] | Potency [14] | outcome [15] | outcome [16]
